Test results as given in PubChem BioAssay AID1159580 (chemical genetic matrix, 2015).
About 2,000 (36%) of roughly 5,500 compounds were called active. Another 18% or so got no clear call; they are omitted. Cut-off read from the data, not from the text of the source: active = normalized growth mostly below about 0.91 (no sharp cut-off); inconclusive = no clear call, values can overlap the other calls; inactive = mostly above about 0.92. The list shows a part of the results.

Assay: chemical genetic growth profiling, strain panel (AID 1159580);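 note: tested at 20 µM; growth read once vehicle control cultures reached saturation at 30 °C; 1 = growth at the plate median or of vehicle wells; lower values mean less growth of the strain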
Details: growth OD

Measured: normalized growth

CNC(=O)Oc1ccccc1OC(C)C
inactive: S. cerevisiae deletion strains, locus YJR043C, strain POL32, stronger effect = lower value 1.01 | S. cerevisiae deletion strains, locus YJR075W, strain HOC1, stronger effect = lower value 1.02 | S. cerevisiae deletion strains, locus YKL009W, strain mrt4, stronger effect = lower value 0.986 | S. cerevisiae deletion strains, locus YKL068W, stronger effect = lower value 0.991 | S. cerevisiae deletion strains, locus YKL085W, strain MDH1 (second series), stronger effect = lower value 0.982 | S. cerevisiae deletion strains, locus YKL085W, strain MDH1, stronger effect = lower value 0.982 | S. cerevisiae deletion strains, locus YKL160W, strain elf1, stronger effect = lower value 0.996 | S. cerevisiae deletion strains, locus YKL190W, strain CNB1, stronger effect = lower value 1.01 | S. cerevisiae deletion strains, locus YKR001C, strain vps1, stronger effect = lower value 0.99 | S. cerevisiae deletion strains, locus YKR026C, strain gcn3, stronger effect = lower value 0.993 | S. cerevisiae deletion strains, locus YKR091W, strain srl3, stronger effect = lower value 0.989 | S. cerevisiae deletion strains, locus YLL001W, strain dnm1, stronger effect = lower value 0.995 | S. cerevisiae deletion strains, locus YLL026W, stronger effect = lower value 0.986 | S. cerevisiae deletion strains, locus YLL041C, strain sdh2, stronger effect = lower value 0.994 | S. cerevisiae deletion strains, locus YLR027C, strain aat2, stronger effect = lower value 0.995 | S. cerevisiae deletion strains, locus YLR039C, strain RIC1, stronger effect = lower value 1.05 | S. cerevisiae deletion strains, locus YLR058C, strain SHM2, stronger effect = lower value 1.02 | S. cerevisiae deletion strains, locus YLR102C, strain apc9, stronger effect = lower value 0.988 | S. cerevisiae deletion strains, locus YLR221C, strain rsa3, stronger effect = lower value 0.986 | S. cerevisiae deletion strains, locus YLR258W, strain gsy2, stronger effect = lower value 0.984 | S. cerevisiae deletion strains, locus YLR262C, strain YPT6 (second series), stronger effect = lower value 1.01 | S. cerevisiae deletion strains, locus YLR262C, strain YPT6, stronger effect = lower value 1.06 | S. cerevisiae deletion strains, locus YLR268W, strain sec22, stronger effect = lower value 0.99 | S. cerevisiae deletion strains, locus YLR320W, strain mms22, stronger effect = lower value 0.987 | S. cerevisiae deletion strains, locus YLR330W, strain CHS5, stronger effect = lower value 1.02 | S. cerevisiae deletion strains, locus YLR342W, strain FKS1 (second series), stronger effect = lower value 1 | S. cerevisiae deletion strains, locus YLR342W, strain FKS1, stronger effect = lower value 0.99 | S. cerevisiae deletion strains, locus YLR357W, strain rsc2, stronger effect = lower value 0.953 | S. cerevisiae deletion strains, locus YLR370C, strain arc18, stronger effect = lower value 0.992 | S. cerevisiae deletion strains, locus YLR371W, strain rom2, stronger effect = lower value 0.987 | S. cerevisiae deletion strains, locus YLR384C, strain iki3, stronger effect = lower value 0.99 | S. cerevisiae deletion strains, locus YLR418C, strain cdc73, stronger effect = lower value 0.97 | S. cerevisiae deletion strains, locus YML016C, strain PPZ1, stronger effect = lower value 1.03 | S. cerevisiae deletion strains, locus YML032C, strain rad52, stronger effect = lower value 0.989 | S. cerevisiae deletion strains, locus YML120C, strain ndi1, stronger effect = lower value 0.986 | S. cerevisiae deletion strains, locus YML124C, strain tub3, stronger effect = lower value 0.991 | S. cerevisiae deletion strains, locus YMR058W, strain fet3, stronger effect = lower value 0.989 | S. cerevisiae deletion strains, locus YMR078C, strain ctf18, stronger effect = lower value 0.985 | S. cerevisiae deletion strains, locus YMR125W, strain sto1, stronger effect = lower value 0.957 | S. cerevisiae deletion strains, locus YMR129W, stronger effect = lower value 0.995 | S. cerevisiae deletion strains, locus YMR205C, strain PFK2, stronger effect = lower value 0.984 | S. cerevisiae deletion strains, locus YMR223W, strain ubp8, stronger effect = lower value 0.986 | S. cerevisiae deletion strains, locus YMR231W, strain pep5, stronger effect = lower value 0.988 | S. cerevisiae deletion strains, locus YMR263W, strain SAP30, stronger effect = lower value 1.03 | S. cerevisiae deletion strains, locus YMR307W, strain GAS1, stronger effect = lower value 0.988 | S. cerevisiae deletion strains, locus YNL067W, strain RPL9B, stronger effect = lower value 1.03 | S. cerevisiae deletion strains, locus YNL071W, strain lat1, stronger effect = lower value 1 | S. cerevisiae deletion strains, locus YNL128W, strain TEP1, stronger effect = lower value 1.02 | S. cerevisiae deletion strains, locus YNL153C, strain GIM3, stronger effect = lower value 1.02 | S. cerevisiae deletion strains, locus YNL209W, strain ssb2, stronger effect = lower value 0.994 | S. cerevisiae deletion strains, locus YNL233W, strain BNI4, stronger effect = lower value 0.982 | S. cerevisiae deletion strains, locus YNL248C, strain rpa49, stronger effect = lower value 0.979 | S. cerevisiae deletion strains, locus YNL250W, strain rad50, stronger effect = lower value 0.979 | S. cerevisiae deletion strains, locus YNL271C, strain bni1, stronger effect = lower value 0.968 | S. cerevisiae deletion strains, locus YNL298W, strain CLA4, stronger effect = lower value 0.98 | S. cerevisiae deletion strains, locus YNL307C, strain MCK1, stronger effect = lower value 0.992 | S. cerevisiae deletion strains, locus YNL322C, strain KRE1 (second series), stronger effect = lower value 0.98 | S. cerevisiae deletion strains, locus YNL322C, strain KRE1, stronger effect = lower value 1.01 | S. cerevisiae deletion strains, locus YNR049C, strain mso1, stronger effect = lower value 0.989 | S. cerevisiae deletion strains, locus YNR052C, strain pop2, stronger effect = lower value 0.986 | S. cerevisiae deletion strains, locus YOL006C, strain TOP1, stronger effect = lower value 1.06 | S. cerevisiae deletion strains, locus YOL012C, strain htz1 0.953 | S. cerevisiae deletion strains, locus YOL147C, strain pex11, stronger effect = lower value 0.993 | S. cerevisiae deletion strains, locus YOR001W, strain rrp6, stronger effect = lower value 0.998 | S. cerevisiae deletion strains, locus YOR061W, strain CKA2, stronger effect = lower value 1.01 | S. cerevisiae deletion strains, locus YOR069W, strain VPS5, stronger effect = lower value 1.01 | S. cerevisiae deletion strains, locus YOR070C, strain gyp1, stronger effect = lower value 0.986 | S. cerevisiae deletion strains, locus YOR080W, strain dia2, stronger effect = lower value 0.963 | S. cerevisiae deletion strains, locus YOR083W, strain WHI5, stronger effect = lower value 0.995 | S. cerevisiae deletion strains, locus YOR106W, strain vam3, stronger effect = lower value 0.991 | S. cerevisiae deletion strains, locus YOR136W, strain idh2, stronger effect = lower value 0.992 | S. cerevisiae deletion strains, locus YOR144C, strain elg1, stronger effect = lower value 0.995 | S. cerevisiae deletion strains, locus YOR184W, strain ser1, stronger effect = lower value 0.991 | S. cerevisiae deletion strains, locus YOR265W, strain rbl2, stronger effect = lower value 0.985 | S. cerevisiae deletion strains, locus YOR270C, strain vph1, stronger effect = lower value 1 | S. cerevisiae deletion strains, locus YOR290C, strain snf2, stronger effect = lower value 1 | S. cerevisiae deletion strains, locus YOR316C, strain cot1, stronger effect = lower value 0.992 | S. cerevisiae deletion strains, locus YPL051W, strain arl3, stronger effect = lower value 0.995 | S. cerevisiae deletion strains, locus YPL055C, strain LGE1, stronger effect = lower value 1.03 | S. cerevisiae deletion strains, locus YPL078C, strain atp4, stronger effect = lower value 0.998 | S. cerevisiae deletion strains, locus YPL106C, strain sse1, stronger effect = lower value 0.98 | S. cerevisiae deletion strains, locus YPL240C, strain hsp82, stronger effect = lower value 1 | S. cerevisiae deletion strains, locus YPL241C, strain CIN2, stronger effect = lower value 1.01 | S. cerevisiae deletion strains, locus YPR119W, strain clb2, stronger effect = lower value 0.994 | S. cerevisiae deletion strains, locus YPR141C, strain kar3, stronger effect = lower value 0.978 | S. cerevisiae deletion strains, locus YPR163C, strain tif3, stronger effect = lower value 0.987 | S. cerevisiae deletion strains, locus YPR167C, strain met16, stronger effect = lower value 0.989 | S. cerevisiae deletion strains, strain wtn01, stronger effect = lower value 0.984 | S. cerevisiae strains, strain wild type, stronger effect = lower value 1.01
